Assay results reported in the supplement of paper PMC10681739.

Each sequence was assayed against RUNX1 (UniProt Q01196) (assay: RUNX1 binding intensity (PBM fluorescence), RUNX1 alone (arbitrary fluorescence units); higher = stronger binding). Conditions: RUNX1 concentration 2 nM; ETS1 concentration 0 nM.
Procedure: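 Cooperative gcPBM on 36-bp genomic probes with neighbouring ETS1 and RUNX1 sites. Recombinant human RUNX1 (2 nM) was incubated alone or with ETS1 (25 nM) and detected with anti-RUNX1 antibody plus Alexa488 secondary. Values are medians over 4 replicate spots; the RUNX1+ETS1 data were normalised to the RUNX1-only data. The probes sit in constant array flanks that are not printed.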
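For RUNX1 binding intensity (PBM fluorescence), RUNX1 alone in this document: Full-length recombinant human RUNX1 bound to double-stranded 36-bp genomic probes on a high-density microarray, scored as Alexa488 fluorescence per spot via anti-RUNX1 antibody, median of four replicate spots.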

Sequence of RUNX1 (Q01196 whole entry): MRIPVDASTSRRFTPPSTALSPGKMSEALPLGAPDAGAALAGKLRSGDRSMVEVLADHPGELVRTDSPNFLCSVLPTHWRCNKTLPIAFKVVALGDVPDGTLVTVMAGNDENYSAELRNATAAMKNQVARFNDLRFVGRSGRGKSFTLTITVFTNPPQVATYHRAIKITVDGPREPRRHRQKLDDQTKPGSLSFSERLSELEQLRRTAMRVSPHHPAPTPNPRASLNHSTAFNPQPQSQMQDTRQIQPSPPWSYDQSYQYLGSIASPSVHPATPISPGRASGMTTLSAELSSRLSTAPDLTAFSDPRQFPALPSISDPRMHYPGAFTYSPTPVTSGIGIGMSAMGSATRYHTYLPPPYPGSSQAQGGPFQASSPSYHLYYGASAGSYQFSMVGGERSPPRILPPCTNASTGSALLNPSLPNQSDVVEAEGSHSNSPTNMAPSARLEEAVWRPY

| Sequence | RUNX1 binding intensity |
| --- | --- |
| CTCCCCCTTTTTTTCCTGTGGTTTCATTGCATGTTG | 6430 |
| GGCTTCCGCCGCCACCACTGCCCCTCAACCGCCACG | 1110 |
| CTCAGCTCCGCGGAAGTTGCGGTAAGTGGAGCTTTG | 2210 |
| CACTGATTAAGAGGAAGTGTGTGTGGTTATTACCGT | 804 |
| AACAGCTTCCGGCACGGGGGCTGTGGTTGTGTTGGA | 790 |
| TGCTTCCCTTCCGTTCCGACAGCGAAAACCGCTGCC | 998 |
| AGAGCAACAGGATGCAAATAACCACAAGCAAGAATA | 1160 |
| GACCAGGCGAGAGGATGTGGGTATGAGGGAGGAGCT | 835 |
| TCTCTTCCGTTCTCTGGTAGCTTTGTGGTAGCTTTG | 1350 |
| GCACACCGGAACTCACACCTGAAACCACAGAACCAA | 2180 |
| TCTTCAGGCGTCTTTCCGGTGGTGGTCGTTTTTGCT | 905 |
| TGCATGCAACAGGAAGTGGGGTGTGGTTTGTTCTGG | 760 |
| CCCCTCTCTCCCACTTCCTGTGGTCTCAGTCTTTGT | 1500 |
| GGTTGTAAGTTCACAGGATGTGGTGTGTCCCTGTGG | 827 |
| GAAACCGGAAGCGGCGGCTGTCCGCGGTGCCGGCTG | 717 |
| CCCAGCCGAGGGAGGAAGCCTGCGGTCACTGCCATC | 1640 |
| CAGGTGTTCAGGAAACAAAACCACAGACTTTTTCAC | 4690 |
| ACACTGAGCTGAACGGAAATGTGGTTCTCACCTCAT | 774 |
| TCCCCGGCAGCTTCCTCGCCCCGACCGCAGTGTTCC | 1780 |
| GTTTACAGGGGACAGGAAATGTGGGTGAACTCAGCC | 745 |

| Sequence | RUNX1 binding intensity |
| --- | --- |
| TCCAGCCCCACCGGAAGTGGATGTGGTTAATCTAGT | 955 |
| TCTTGTTTCTTCCGTTACCGGAGCGCGGTCACGTGA | 979 |
| GCGGCGAACCGGACGCCCCAACCACCCGCCCCCCAC | 987 |
| CCGCCGACACACTTCCGGCGGCCACCACAGGGTATT | 795 |
| CCTTCCTTCCTGCTGTGTACGTTGTGGTCACAGCAC | 1240 |
| CTGCCGCTGCCTTCCGCCCCCACACACGCACACCAC | 1240 |
| TCGGCGGATATGAAAAAAAGTCCGTGGTCACGTGCA | 730 |
| TCTTCTTCCTCCCCCACCCCAAAAGCCACAGGTGAC | 1290 |
| GAATGACAGAAGCGGAAACCACATGAAAAAGGTGTT | 913 |
| CTGCAGATGCATTTCCTTTTTGTGGTAGCAAGCGTG | 805 |
| TTCTGCTACATCCTGCCCACTCCCTGTGGCTTCCAC | 1380 |
| GGCAGCAAGAAAGGAAATAGTGTGGTTGGGTGGAGA | 846 |
| AACACCTCACACTTCCTGCCCACAAGATAAGAGCCT | 1660 |
| TCCTCCGTTTCCGTAGTTCCGAGTTGCGGTTTCTCC | 12000 |
| GCGCACTTCCGGGCTGGTGAACGCGGTGACGTCACC | 804 |
| CGACCGGAACCACTCTGAGGCGCTGCCGCAGACACC | 919 |
| CCTGTTTCCTGCCATCTGCCCTTCCTTTGTGGTCAA | 3310 |
| GCGCTTCCTGCCAGCTTGGAGGATAACCGCCTACCG | 754 |
| AGCGCGCCGCCGACCGGATGCGGGAACTGGGCTCGG | 715 |
| TGATAAAACACAGGATGTGGTAAGGGAGCTGGCCAA | 682 |

The sequences below were run against T1, ETS1 (UniProt P14921) (assay: ETS1 binding intensity (PBM fluorescence) in presence of RUNX1, normalised to ETS1-only experiment (arbitrary fluorescence units); higher = stronger binding). Conditions: ETS1 concentration 1 nM; RUNX1 concentration 25 nM.
T1 sequence: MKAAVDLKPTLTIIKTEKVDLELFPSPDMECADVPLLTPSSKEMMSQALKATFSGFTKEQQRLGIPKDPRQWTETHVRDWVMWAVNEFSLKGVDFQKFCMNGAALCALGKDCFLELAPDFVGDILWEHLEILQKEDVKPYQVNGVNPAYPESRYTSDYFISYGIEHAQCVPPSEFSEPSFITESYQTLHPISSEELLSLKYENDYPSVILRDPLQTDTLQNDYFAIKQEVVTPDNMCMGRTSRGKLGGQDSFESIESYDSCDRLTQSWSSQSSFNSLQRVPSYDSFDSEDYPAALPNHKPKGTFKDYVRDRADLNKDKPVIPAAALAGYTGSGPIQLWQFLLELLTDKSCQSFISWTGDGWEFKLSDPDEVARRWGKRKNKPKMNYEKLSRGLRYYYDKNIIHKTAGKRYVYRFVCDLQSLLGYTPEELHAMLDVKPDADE

| Sequence | ETS1 binding intensity |
| --- | --- |
| CTCCCCCTTTTTTTCCTGTGGTTTCATTGCATGTTG | 566 |
| GGCTTCCGCCGCCACCACTGCCCCTCAACCGCCACG | 601 |
| CTCAGCTCCGCGGAAGTTGCGGTAAGTGGAGCTTTG | 8730 |
| CACTGATTAAGAGGAAGTGTGTGTGGTTATTACCGT | 8330 |
| AACAGCTTCCGGCACGGGGGCTGTGGTTGTGTTGGA | 1130 |
| TGCTTCCCTTCCGTTCCGACAGCGAAAACCGCTGCC | 783 |
| AGAGCAACAGGATGCAAATAACCACAAGCAAGAATA | 4180 |
| GACCAGGCGAGAGGATGTGGGTATGAGGGAGGAGCT | 1640 |
| TCTCTTCCGTTCTCTGGTAGCTTTGTGGTAGCTTTG | 534 |
| GCACACCGGAACTCACACCTGAAACCACAGAACCAA | 4300 |
| TCTTCAGGCGTCTTTCCGGTGGTGGTCGTTTTTGCT | 1330 |
| TGCATGCAACAGGAAGTGGGGTGTGGTTTGTTCTGG | 39100 |
| CCCCTCTCTCCCACTTCCTGTGGTCTCAGTCTTTGT | 4840 |
| GGTTGTAAGTTCACAGGATGTGGTGTGTCCCTGTGG | 6360 |
| GAAACCGGAAGCGGCGGCTGTCCGCGGTGCCGGCTG | 6810 |
| CCCAGCCGAGGGAGGAAGCCTGCGGTCACTGCCATC | 2740 |
| CAGGTGTTCAGGAAACAAAACCACAGACTTTTTCAC | 2370 |
| ACACTGAGCTGAACGGAAATGTGGTTCTCACCTCAT | 3100 |
| TCCCCGGCAGCTTCCTCGCCCCGACCGCAGTGTTCC | 798 |
| GTTTACAGGGGACAGGAAATGTGGGTGAACTCAGCC | 4710 |

| Sequence | ETS1 binding intensity |
| --- | --- |
| TCCAGCCCCACCGGAAGTGGATGTGGTTAATCTAGT | 56400 |
| TCTTGTTTCTTCCGTTACCGGAGCGCGGTCACGTGA | 438 |
| GCGGCGAACCGGACGCCCCAACCACCCGCCCCCCAC | 1470 |
| CCGCCGACACACTTCCGGCGGCCACCACAGGGTATT | 3660 |
| CCTTCCTTCCTGCTGTGTACGTTGTGGTCACAGCAC | 932 |
| CTGCCGCTGCCTTCCGCCCCCACACACGCACACCAC | 741 |
| TCGGCGGATATGAAAAAAAGTCCGTGGTCACGTGCA | 582 |
| TCTTCTTCCTCCCCCACCCCAAAAGCCACAGGTGAC | 441 |
| GAATGACAGAAGCGGAAACCACATGAAAAAGGTGTT | 4230 |
| CTGCAGATGCATTTCCTTTTTGTGGTAGCAAGCGTG | 932 |
| TTCTGCTACATCCTGCCCACTCCCTGTGGCTTCCAC | 1060 |
| GGCAGCAAGAAAGGAAATAGTGTGGTTGGGTGGAGA | 1640 |
| AACACCTCACACTTCCTGCCCACAAGATAAGAGCCT | 1910 |
| TCCTCCGTTTCCGTAGTTCCGAGTTGCGGTTTCTCC | 3790 |
| GCGCACTTCCGGGCTGGTGAACGCGGTGACGTCACC | 1210 |
| CGACCGGAACCACTCTGAGGCGCTGCCGCAGACACC | 583 |
| CCTGTTTCCTGCCATCTGCCCTTCCTTTGTGGTCAA | 1260 |
| GCGCTTCCTGCCAGCTTGGAGGATAACCGCCTACCG | 513 |
| AGCGCGCCGCCGACCGGATGCGGGAACTGGGCTCGG | 19400 |
| TGATAAAACACAGGATGTGGTAAGGGAGCTGGCCAA | 14200 |
